The sample as a whole holds a higher share of hits than the screen did.
ERp5 block: inhibitors of human ERp5 | Q15084 | ERp5 insulin aggregation, absorbance 650 nm, 90 min | inhibition, % at 9.99 µM | 350,000 compounds, 0.05% hits;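 active = mean replicate inhibition above about 25%, with every replicate also reaching it, limit read from the data, passing the limit was not always enough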
Target sequence (Q15084 whole entry, looked up): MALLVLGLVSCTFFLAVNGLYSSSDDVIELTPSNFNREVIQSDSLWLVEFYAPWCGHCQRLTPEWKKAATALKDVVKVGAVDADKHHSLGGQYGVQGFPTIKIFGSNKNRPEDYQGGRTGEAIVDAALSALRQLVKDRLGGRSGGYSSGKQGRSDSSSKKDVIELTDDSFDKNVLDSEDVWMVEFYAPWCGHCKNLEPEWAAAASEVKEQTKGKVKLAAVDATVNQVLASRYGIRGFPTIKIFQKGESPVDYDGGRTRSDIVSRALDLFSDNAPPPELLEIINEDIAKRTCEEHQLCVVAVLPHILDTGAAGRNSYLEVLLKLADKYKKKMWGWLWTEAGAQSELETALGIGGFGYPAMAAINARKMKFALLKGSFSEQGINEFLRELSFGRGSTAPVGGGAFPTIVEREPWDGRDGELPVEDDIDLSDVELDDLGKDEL
PDI inh: inhibitors of human protein disulfide isomerase | 350,000 compounds, 0.052% hits | AID 588391 | inhibition, % at 10 µM | PDI insulin aggregation turbidity, A650, 90 min;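 active = mean inhibition across replicates of 30% or more, whatever share of single replicates reach that level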
PglD DTNB: PglD (C. jejuni) enzyme inhibition. purified PglD enzyme, DTNB colorimetric CoA detection. inhibition, % at 12.5 µM. 360,000 compounds, 0.098% hits; in the data active = inhibition above about 16%, passing the limit was not always enough
NRP1-CendR mod: alters CendR peptide binding to human NRP-1; O14786; FAM-RPARPAR peptide binding to NRP-1, fluorescence polarization; inhibition, % at 25 µM; 360,000 compounds, 0.85% hits;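 active = inhibition or corrected inhibition above about 18%, plus a signal ratio from 0.5 to 1.5, limit read from the data, passing the limit was not always enough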
ALR H2O2 inh: human ALR oxidase inhibition via reduced H2O2 | purified ALR, DTT oxidation, H2O2 HRP-luminol luminescence | inhibition, % (test concentration not listed) | 290,000 compounds, 3.8% hits | AID 485317;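 active = mean replicate inhibition above about 79%, with every replicate also reaching it, limit read from the data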
Target sequence (P55789 whole entry, looked up): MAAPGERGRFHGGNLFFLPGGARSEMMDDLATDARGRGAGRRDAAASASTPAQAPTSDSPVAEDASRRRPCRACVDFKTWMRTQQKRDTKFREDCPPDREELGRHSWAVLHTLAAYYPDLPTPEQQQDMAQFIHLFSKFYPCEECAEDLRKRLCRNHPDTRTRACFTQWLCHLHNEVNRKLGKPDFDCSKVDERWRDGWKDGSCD
ARNT-TACC3 inh: ARNT/TACC3 interaction disruption; AlphaScreen His-ARNT PAS-B/GST-TACC3 binding, luminescence; TACC3 fragment carries E629A point mutation; inhibition, % at 9.99 µM; 390,000 compounds, 0.66% hits;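 active = mean inhibition of replicates at least 50% and at least half of replicates each reaching 50%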;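 note: 0% = complete ARNT plus TACC3 wells and 100% = ARNT alone without TACC3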
* hit, by the source's call; . = not tested or not shown.

SMILES | ERp5 block | PDI inh | PglD DTNB | NRP1-CendR mod | ALR H2O2 inh | ARNT-TACC3 inh
COCCCNC(=O)CSc1c2c(nc3ccc(Cl)cc13)CCCC2 | -3 | -4 | . | -6 | 99* | .
COc1ccc(N2CCN(C(CNC(=O)C(=O)NCCCO)c3ccco3)CC2)cc1 (stereo unspecified) | 13 | 2 | 8 | 3 | 86* | -21
O=C(C[C@H]1CC[C@@H]2[C@H](COC[C@@H](O)CN2C(=O)Nc2ccc(F)cc2)O1)NCC1CC1 | -5 | . | 2 | . | . | 9
O=C(CSc1ccc2ccccc2c1)N1CCN(c2ccc(O)cc2)CC1 | -3 | 16 | . | 0 | 98* | -3
CCNC(=O)c1ccc(CSc2nc3ccccc3s2)cc1 | -14 | 6 | 1 | 15 | 99* | -3
CC(=NO)C1CCC2C3CCC4=CC(=NO)CCC4(C)C3C(=O)CC12C (stereo unspecified) | -4 | 37* | -3 | 19 | . | -3
CCOc1cccc(NC(=O)CSc2sc3c(O)cc(=O)[nH]c3c2C#N)c1 | 2 | 4 | -3 | -21 | 99* | 6
CN1C(=O)c2cc(NC(=O)NC3CCCC3)ccc2OC[C@H]2O[C@@H](CC(=O)NC3CCC3)CC[C@H]21 | . | . | -3 | . | . | .
O=C(NCc1ccccc1)[C@]1(CCS(=O)(=O)c2ccccc2)N=C(c2ccc(OCCCO)cc2)O[C@@H]1c1ccccc1 | -3 | . | 6 | . | . | .
Cc1nc2ccc(C(=O)O)cc2c2c1CC(C)S2 (stereo unspecified) | . | -3 | -2 | -81 | 100* | -1
CCOc1ccc(-c2nc(CSc3nnc(C)s3)cs2)cc1OC | . | -2 | 1 | -7 | . | 5
OCCN(CCO)c1ccc2ccccc2c1 | 0 | 4 | 4 | 4 | 98* | 8
O=C(NCCCN1CCCC1)c1cccc(N2CCCC2=O)c1 | . | -2 | 6 | -13 | 1 | -3
CC(=O)Nc1cccc(NC(=O)CSc2ncc(C(=O)Nc3ccc(F)cc3)c(=O)n2C)c1 | 5 | 2 | -2 | -17 | 99* | -4
Cc1noc(C)c1NC(=O)N(C)C[C@@H]1OCCCC[C@@H](C)Oc2ccc(NS(=O)(=O)c3ccc(F)cc3)cc2C(=O)N([C@H](C)CO)C[C@H]1C | 4 | . | -1 | . | . | -5
CCOC(=O)N1CCN(C(=O)c2ccc(CNS(=O)(=O)c3ccc(NC(C)=O)cc3)cc2)CC1 | 2 | -8 | -3 | 23* | -2 | -2
CC(=O)OCC(=O)Nc1ccc(SC(F)F)cc1 | 2 | 19 | . | -12 | 99* | -19
O=C(C1CC1)N1CCN=C1SCc1ccc(F)cc1 | -3 | . | -1 | 2 | 100* | .
COc1ccc2c3c(n(C)c2c1)[C@H](CO)N(Cc1ccccc1Cl)CC31CCN(C(=O)CC2CC2)CC1 | 10 | . | . | . | . | .
COCCNC(=O)COC(=O)CSCc1nc2ccccc2s1 | . | 7 | -1 | -12 | 98* | -5
Oc1ccc(/C=N/n2c(-c3ccco3)csc2=Nc2cccnc2)c(O)c1 | . | -5 | 1 | -5 | 30 | 64*
COc1ccccc1N(C)S(=O)(=O)c1ccc(C(=O)N(CC(N)=O)C(C)C)cc1 | 3 | 2 | -2 | 25* | -14 | -3
O=C(C[C@H]1C=C[C@H](NC(=O)CN2CCOCC2)[C@H](CO)O1)NCCc1ccncc1 | -2 | . | . | . | . | .
CO[C@H]1CN(C)C(=O)c2ccc(NC(C)=O)cc2OC[C@@H](C)N(Cc2ccncc2)C[C@H]1C | . | . | 1 | . | . | .
Cc1ccc(NC2CCCN(C(=O)c3cccc4nccnc34)C2)cc1C (stereo unspecified) | 5 | 9 | 0 | -6 | 88* | 3
SMILES | ERp5 block | PDI inh | PglD DTNB | NRP1-CendR mod | ALR H2O2 inh | ARNT-TACC3 inh
Nc1cccc2c(O)cc(S(=O)(=O)O)cc12 | . | -9 | 3 | 1 | . | 43
CCC(=O)N1[C@H](C(=O)Nc2ccccc2)[C@@H](CO)[C@@H]2Cn3c(ccc(C4=CCCC4)c3=O)[C@@H]21 | 1 | . | -1 | . | . | -3
O=C(O)c1ccc(-c2ccco2)n1Cc1ccccc1 | . | -1 | -1 | -12 | 99* | -19
CCOC(=O)Nc1nnc(-c2ccc(OC)cc2)s1 | . | -4 | -2 | 4 | 3 | -3
C[C@H]1CN([C@@H](C)CO)C(=O)c2cc(C#CC(C)(C)O)cnc2O[C@@H]1CN(C)Cc1cncnc1 | -5 | . | -5 | . | . | -2
CN1C(=O)c2cc(NC(=O)c3ccccc3Cl)ccc2OC[C@H]2O[C@H](CC(=O)O)CC[C@@H]21 | 1 | . | 4 | . | . | -11
C=CCOC(=O)C1=C[C@H](C2CCCCC2)C[C@H](OCc2ccc(CO)cc2)O1 | 6 | 6 | 3 | -9 | 50 | 7
CCC(CO)Oc1cc(NCc2ccncc2)c2ncn(C(C)C)c2c1 (stereo unspecified) | 1 | -3 | -4 | -5 | 2 | 21
CCCNC(=O)N1CC(=O)N2[C@H](CO)[C@H](c3ccc(C#CCC4CCCC4)cc3)[C@@H]2C1 | 8 | . | . | . | . | .
CCC1=C(OC(=O)N(CC)CC)N2C(=O)OC(=NCC(=O)OC)[C@]2(C)[C@H]2C1=CC[C@H]1C(=O)N(CC)C(=O)[C@H]12 | 0 | -4 | 0 | 35* | -6 | -1
C/C=C/c1ccc2c(c1)O[C@H](CN(C)C(=O)C1CCOCC1)[C@H](C)CN([C@H](C)CO)S2(=O)=O | -1 | . | -5 | . | . | -7
COCC(C)N1CCC(n2nccc2NC(=O)CCOc2ccccc2)CC1 (stereo unspecified) | 2 | 0 | 2 | -6 | -4 | 1
COc1ccc(NC(=O)CSc2ccc(NC(C)=O)cc2)cc1S(=O)(=O)N1CCCCC1 | . | -4 | . | 13 | 99* | -4
C[C@H]1CN([C@@H](C)CO)C(=O)c2cc(C#CC(C)(C)O)cnc2O[C@@H]1CN(C)C(=O)c1ccccc1F | 2 | . | 0 | . | . | 14
CO/N=C/CC(=O)c1cnc(-c2ccc(Cl)cc2)s1 | -5 | 2 | -3 | 26* | 2 | 1
CSCC(C)N1CCC(n2nccc2NC(=O)CCOc2ccccc2)CC1 (stereo unspecified) | -2 | -6 | 5 | 22* | -7 | -2
N=c1sccn1CC(=O)Nc1ccc(S(N)(=O)=O)cc1 | 0 | 3 | -3 | 4 | . | -6
O=C(O)c1cc(N/N=C2/CC(c3ccccc3)Oc3ccccc32)ccc1Cl (stereo unspecified) | . | -9 | . | -41 | 98* | 0
O=C(NC(=S)N1CCCC1)c1cccc([N+](=O)[O-])c1 | 1 | -7 | 1 | 16 | -2 | 3
Cc1nn(CC(O)CN2c3ccccc3Sc3ccccc32)c(C)c1Br (stereo unspecified) | . | 4 | -3 | -4 | 1 | 8
O=C(CSc1cccc[n+]1[O-])c1cc2ccccc2o1 | . | -6 | 4 | 4 | 94* | 27
Cc1cccc(-n2c(C)c(-c3ccccc3)[nH]c2=S)c1 | 5 | 3 | -1 | -3 | 82* | 12
Cc1ccc(NC(=O)Nc2cccs2)c(Cl)c1 | . | 10 | . | -10 | 5 | 0
CCOc1ccc(C(=O)NC2CC(C)(C)NC(C)(C)C2)cc1 | -4 | -3 | -2 | 1 | . | -1

Screening results deposited in PubChem BioAssay by several laboratories.
